# Screens as filed in PubChem BioAssay.
# Rows were chosen to be rich in hits. Some 4.7% of all compounds tested hit in one or more screens of this group.
# Calb FLC = affects C. albicans growth with fluconazole; AID 1979; hit rate 0.57% among 300,000; C. albicans CaCi-2 (fluconazole-resistant clinical isolate) + fluconazole, Alamar Blue growth, 48 h; growth inhibition, % (concentration not given with the values);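 active = growth inhibition above about 58% in most replicates, limit read from the data, passing the limit was not always enough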;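 also: all wells also contain fluconazole at 8 µg/ml as a sub-toxic cotreatment; 0% = median of DMSO wells and 100% = median of geldanamycin control wells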
# TIM10 inh = TIM10 yeast growth inhibition; S. cerevisiae TIM10 strain growth, BacTiter-Glo luminescence, 24 h; inhibition, % at 10 µM; hit rate 1.4% among 330,000;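 active = inhibition of 40% or more at the single tested concentration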;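 also: wild-type TIM10 isogenic control strain grown at permissive 25 °C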
# PfHsp90 set2 = reduces growth (ATP signal) of yeast expressing P. falciparum Hsp90 | AID 504621 | S. cerevisiae expressing PfHsp90, BacTiter-Glo ATP, 48 h; yeast lacking PDR1 and PDR3 efflux regulators | hit rate 0.32% among 310,000 | inhibition, % at 9.4 µM;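 active = every replicate shows inhibition above about 80%, whatever the replicate mean, limit read from the data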;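 also: 0% = DMSO neutral controls and 100% = 20 µM radicicol positive controls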
# tim10-1 inh = tim10-1 yeast growth inhibition; S. cerevisiae tim10-1 ts strain growth, BacTiter-Glo, 24 h; inhibition, % at 20 µM; hit rate 2.2% among 330,000; AID 463190;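 active = inhibition of at least 40%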;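 also: mutant grown at 25 °C; 0% = DMSO wells with yeast and 100% = wells holding no yeast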
# tim23-1 inh = tim23-1 yeast growth inhibition; S. cerevisiae tim23-1 growth, BacTiter-Glo luminescence, 24 h; inhibition, % at 20 µM; hit rate 1.3% among 330,000;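 active = growth inhibition of the mutant yeast at or above 50%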;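 also: temperature-sensitive mutant grown at 25 °C; plate controls were DMSO-treated mutant yeast for no effect and medium wells lacking yeast for full effect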
# SKKanGAS inh = SKKanGAS growth inhibition; S. pyogenes SKKanGAS, kanamycin growth, BacTiter-Glo, 6 h; inhibition, % at 7.5 µM; hit rate 1.3% among 300,000; AID 1662;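 active = mean replicate score, as percent of positive control median, at least 50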;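 also: strain carries kanamycin resistance gene driven by streptokinase promoter and grows in 40 µg/ml kanamycin; loss of luminescence reflects streptokinase promoter inhibition or plain growth inhibition; 0% = median of DMSO wells and 100% = positive control at its reference dose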
# tim10 confirm = confirmation of TIM10 yeast growth inhibitors; S. cerevisiae tim10 strain growth, BacTiter-Glo luminescence, 24 h; hit rate 63% among 4,600; shares compounds with TIM10 inh; inhibition, % at 10 µM;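 active = inhibition of yeast growth at or above a set limit in either of two replicates at 10 µM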;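 also: this counterscreen used the strain with wild-type TIM10; 0% = yeast with DMSO and 100% = medium wells lacking yeast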
# * marks the source's active call; other numbers are inactive results; / = not tested or not shown.
SMILES,Calb FLC,TIM10 inh,PfHsp90 set2,tim10-1 inh,tim23-1 inh,SKKanGAS inh,tim10 confirm
COc1ccc2cc3cc(C(=O)N4CCN(C5CCCCC5)CC4)oc3nc2c1,7,64*,15,23,28,-15,46*
COCCCNC(=O)c1c(N)n(/N=C/c2cccnc2)c2nc3ccccc3nc12,-1,9,-3,30,0,21,/
CCOC(=O)c1c(O)c2cc(Cl)ccc2n(CC)c1=O,28,-21,/,5,10,-9,/
Cc1onc(-c2ccccc2)c1C(=O)NNC(=O)c1ccccc1,/,7,-23,5,-7,/,/
O=C(COc1cccc(Cl)c1Cl)NC1CC1,/,-12,8,-8,-1,/,/
COc1ccc(N2CC(C(=O)OCC(=O)c3ccc(C)cc3)CC2=O)cc1 (stereo not drawn),8,11,16,28,12,-2,/
c1ccc(-c2nnc3sc(CN4CCc5ccccc54)cn23)cc1,-3,42*,9,12,47,9,22
COc1cc(CNC2CCCC2)c(Br)cc1OC1CCCC1,-22,13,0,-28,24,-4,/
Cc1ncc(CC(=O)n2cc(C(=O)c3cc(F)ccc3O)cn2)s1,7,21,13,13,22,-1,/
O=C(Nc1ccc(Cl)cc1)N1CCC(c2nc(-c3ccccc3Cl)no2)CC1,6,48*,-12,30,-6,35,19
COc1ccc(C(=O)Nc2cc(OC)cc(OC)c2)cc1,26,18,-4,17,32,4,/
CCOC(=O)c1c(N)sn(-c2ccccc2)c1=S,0,-5,8,3,8,9,/
Nc1nnc(SCCCC(=O)c2ccc(Br)cc2)s1,-52,40*,10,11,6,-2,-2
Cc1[nH]n(-c2ccccc2)c(=O)c1Sc1ccc(Cl)cc1,-2,19,-8,13,21,-1,/
CC(C)(C)NC(=O)CN(C(=O)CCC(=O)Nc1nccs1)c1cccc(C(F)(F)F)c1,3,-4,14,4,9,-5,/
CCN(C[C@H]1N[C@@](C)(C(=O)OC)[C@H]2C(=O)N(Cc3ccccc3)C(=O)[C@@H]12)S(=O)(=O)c1ccc(C(C)(C)C)cc1,/,90*,10,21,18,/,11
Cc1cc(C(=O)Nc2ccc(Nc3ccccc3)cc2)ccc1[N+](=O)[O-],5,-4,-20,-13,-2,1,/
CC(C)Oc1ccc(CN2CCC(n3nccc3NC(=O)C3CC3)CC2)cc1,-4,-7,11,-2,3,-4,/
COc1ccc(N(C(=O)c2cnccn2)C(C(=O)NCc2ccccc2)c2ccc(O)cc2)cc1 (stereo not drawn),5,3,5,-8,3,14,/
S=C(Nc1ccccc1Oc1ccccc1)NC1CCCC1,-24,41*,13,24,37,15,20
Cc1ccccc1NC(=S)N/N=C/C(C)c1ccccc1 (stereo not drawn),-2,41*,-17,23,25,-2,27
CCOc1ccc(-n2cnc3scc(-c4ccc(OC)c(OC)c4)c3c2=O)cc1,37,41*,/,36,27,5,16
C=C(C)COc1ccc(-c2nc(N)nc(C)c2-c2ccc(OC)cc2)c(O)c1,-2,14,-16,11,7,-19,/
Cc1cc2[nH]c3c(c[n+](C)c4ccccc34)c2cc1C,27,66*,44,38,48,5,59*
COc1cccc(-c2coc3c(C)c4oc(=O)c(CC(=O)O)c(C)c4cc23)c1,37,24,-6,1,12,17,/
CCCCOC(=O)c1ccc(NC(=O)c2ccoc2C)cc1,13,41*,5,34,27,3,2
OC[C@@H]1[C@@H](c2ccc(Cl)cc2)C(c2cccc(Cl)c2)=NN1c1ccccc1,/,17,-26,20,49,/,/
CC(C)c1ccc(C(O)Cc2nc3ccccc3n2C)cc1 (stereo not drawn),-4,43*,11,17,17,17,-4
Cc1cc2[nH]c3c4ccccc4nc(C)c3c2cc1C,/,/,24,/,/,/,/
COc1ccc(CCNc2nc(-c3ccncc3)cs2)cc1OC,-15,9,-19,9,9,-6,/
